# Source: PubChem BioAssay AID1671190 (National Center for Advancing Translational Sciences (NCATS), 2021)
# The campaign covered roughly 580,000 compounds. About 6,100 (1.1%) were called active. Not shown: some 15% with an inconclusive outcome. The full list was thinned out, with actives kept by preference. A number with no mark means an inactive call. Calls come from the whole dose curve; as a rule, active = well fitted inhibition curve with a large enough effect; inconclusive = small, poorly fitted or top-dose-only effect, or another doubt; inactive = no such curve, though single readings can be large or run the other way.
# Target: Polyunsaturated fatty acid lipoxygenase ALOX12 (Homo sapiens) (UniProt P18054)
# Test: Primary qHTS assay for inhibitors of human arachidonate 12S-lipoxygenase (ALOX12): Round 2
# Conditions: purified 12hLO, xylenol orange hydroperoxide absorbance; series mostly up to 108 µM; activity change, negative = inhibition: at the top concentration
# Outline: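 Hydroperoxide product was detected by ferrous iron/xylenol orange as the 573 to 405 nm absorbance ratio. Arachidonic acid at 40 uM (final) was turned over for 30 min at room temperature by 150 nM human 12hLO, pH 7.0 Hepes buffer, after 15 min compound preincubation.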
# % is set by controls: 0 for no effect and ±100 for the full control effect; potency is the fitted concentration of half-maximal effect.
# Sequence of Polyunsaturated fatty acid lipoxygenase ALOX12 (Homo sapiens) (P18054 whole entry, looked up): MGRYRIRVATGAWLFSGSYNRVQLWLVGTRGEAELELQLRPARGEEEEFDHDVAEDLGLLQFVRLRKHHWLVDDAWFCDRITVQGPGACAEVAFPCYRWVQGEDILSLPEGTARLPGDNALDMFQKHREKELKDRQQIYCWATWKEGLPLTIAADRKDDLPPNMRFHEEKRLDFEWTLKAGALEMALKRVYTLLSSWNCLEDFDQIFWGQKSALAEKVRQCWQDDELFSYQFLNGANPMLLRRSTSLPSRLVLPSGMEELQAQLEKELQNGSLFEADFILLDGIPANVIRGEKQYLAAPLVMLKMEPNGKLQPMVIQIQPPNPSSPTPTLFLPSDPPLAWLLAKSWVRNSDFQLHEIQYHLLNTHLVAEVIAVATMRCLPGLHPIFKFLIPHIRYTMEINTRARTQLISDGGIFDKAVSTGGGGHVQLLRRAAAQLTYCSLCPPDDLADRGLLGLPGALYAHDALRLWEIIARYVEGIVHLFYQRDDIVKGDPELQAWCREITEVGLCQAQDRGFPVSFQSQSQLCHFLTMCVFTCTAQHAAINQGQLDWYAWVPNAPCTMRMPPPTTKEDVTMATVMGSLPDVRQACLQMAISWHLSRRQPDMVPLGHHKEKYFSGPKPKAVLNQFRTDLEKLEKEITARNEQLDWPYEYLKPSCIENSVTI
SMILES,"activity change, negative = inhibition",Potency
Cc1cc2c(cn1)C(=O)c1ccccc1-2,-6.61%,–
Cc1ccc(NC(=O)C2=Cc3sc4c(c3CS2)CCCC4)c(C)c1,–,20 µM (active)
CCOc1cc2[nH]c(=O)n(Cc3ccc(C(=O)NCCN(CC)CC)cc3)c(=O)c2cc1OCC,8.46%,–
COC(=O)c1ccc2nc(-c3cccc(Br)c3)c(Cc3ccccc3C(F)(F)F)n2c1,0%,–
O=C(CSc1ncccn1)N1CCCC1,12%,–
Cc1oc(-c2ccccc2)nc1Cn1ncc2ccccc2c1=O,-5.85%,–
COc1cccc(-c2nc(SCC(=O)Nc3nccs3)c(-c3ccc(Cl)cc3)[nH]2)c1,9.61%,–
COc1cc(/C=C/c2nc3ccccc3s2)ccc1OC(F)F,3.41%,–
Cc1ccc(C(CNC(=O)c2cc3ccccc3oc2=O)N(C)C)o1 (stereo not given),8.45%,–
C#CCOC(=O)c1cccc(C(=O)O)c1,-28.2%,–
Cc1ccc2nc(-c3ccco3)c(Cc3cccc(Cl)c3)n2c1,–,25.1 µM (active)
CSc1ccc(/C=N/Nc2c(Cl)cc(Cl)cc2Cl)cc1,–,4.47 µM (active)
N#Cc1ccc(OCC(O)CNCCC2=CCCCC2)cc1 (stereo not given),5.82%,–
CCOC(=O)c1ccc(NC(=O)c2c(NCc3cccs3)sc3c2CCCC3)cc1,-28.7%,–
N#Cc1cc(NCC(=O)N2CCNC2=O)ccc1Cl,14.5%,–
COc1cccc(C2C(C#N)=C(N)OC3=C2S(=O)(=O)N(C)c2ccccc23)c1OC (stereo not given),-1.38%,–
Cc1ccccc1CN(CC1CCCO1)C(=O)c1cccc(CCC(C)(C)O)c1 (stereo not given),80.5%,–
O=S(=O)(c1ccc2nc(N3CCN(c4cccc(Cl)c4)CC3)ccc2c1)N1CCCCC1,-26%,–
Cc1nn2c(c1-c1ccnn1C(C)C)N(CC1CCOCC1)CCC2,–,12.6 µM (active)
CCc1nn2c(=O)cc(CNc3cccc(C(=O)NC4CC4)c3)nc2s1,–,10 µM (active)
COc1ccc(S(=O)(=O)N2CCN(Cc3ncc(-c4ccc(F)cc4)o3)CC2)cc1,-18.3%,–
CCCn1c(-n2nc(C)cc2C)nc2c1c(=O)n(CCN1CCCCC1)c(=O)n2C,-4.67%,–
COc1ccc(Cn2c(CN(C)S(C)(=O)=O)n[nH]c2=O)cc1,68.5%,–
COCCN1C(=O)C(O)=C(C(=O)c2ccc(C)o2)C1c1ccc(O)c(OC)c1 (stereo not given),–,17.8 µM (active)
CCCc1nc(-c2ccccc2O)n(-c2ccccc2)n1,-20.5%,–
CCN(CC)C(=O)CSc1ncc(-c2ccc(Br)cc2)o1,-26.6%,–
CCCc1noc(CN2CCN(c3cc(C)nc(C(C)C)n3)CC2)n1,6.23%,–
Cc1nc(C)c(C(=O)N2CCC(N3C(=O)C4(CCCC4)C3c3ccccc3)CC2)s1 (stereo not given),58%,–
CCCCCCn1c(NC)nc2c1c(=O)[nH]c(=O)n2C,-2.64%,–
O=C(CSc1nncn1-c1ccccc1F)Nc1ccccc1C(=O)Nc1ccccc1,14%,–
